# High-throughput results as filed in PubChem.
# 3T3 cytotox – Cytotoxic Profiling in NIH 3T3 Cell Line of Diverse Libraries Using Quantitative High-Throughput Screening; NIH 3T3 viability, CellTiter-Glo ATP luminescence, 48-72 h; Potency, µM (series often up to 96.7 µM), without a hit: top-dose activity change, negative = cytotoxicity, actives largely listed as inhibitors; 4.3% of 94,000 active; also: nearly all actives have a fitted effect of over 55% in size
#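 First NIH 3T3 cells are plated at 400 cells/well; next compound is pinned in; then plates incubate 48 or 72 hr at 37 °C; finally CellTiter-Glo is added and luminescence read after 10 min.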
# NPR1 antag – Natriuretic polypeptide receptor (hNpr1) antagonism - Primary qHTS. HEK293 hNpr1 GloSensor cGMP, ANP-stimulated luminescence. Atrial natriuretic peptide receptor 1 (Homo sapiens), P16066. Potency, µM (series often up to 46.3 µM), inactives show top-dose activity change, negative = inhibition, usual class: inhibitors. 1.6% of 76,000 active. AID 1347048, 2019; calls by dose curve; also: nearly all actives have a fitted effect of over 60% in size
# Target sequence (P16066 whole entry, looked up): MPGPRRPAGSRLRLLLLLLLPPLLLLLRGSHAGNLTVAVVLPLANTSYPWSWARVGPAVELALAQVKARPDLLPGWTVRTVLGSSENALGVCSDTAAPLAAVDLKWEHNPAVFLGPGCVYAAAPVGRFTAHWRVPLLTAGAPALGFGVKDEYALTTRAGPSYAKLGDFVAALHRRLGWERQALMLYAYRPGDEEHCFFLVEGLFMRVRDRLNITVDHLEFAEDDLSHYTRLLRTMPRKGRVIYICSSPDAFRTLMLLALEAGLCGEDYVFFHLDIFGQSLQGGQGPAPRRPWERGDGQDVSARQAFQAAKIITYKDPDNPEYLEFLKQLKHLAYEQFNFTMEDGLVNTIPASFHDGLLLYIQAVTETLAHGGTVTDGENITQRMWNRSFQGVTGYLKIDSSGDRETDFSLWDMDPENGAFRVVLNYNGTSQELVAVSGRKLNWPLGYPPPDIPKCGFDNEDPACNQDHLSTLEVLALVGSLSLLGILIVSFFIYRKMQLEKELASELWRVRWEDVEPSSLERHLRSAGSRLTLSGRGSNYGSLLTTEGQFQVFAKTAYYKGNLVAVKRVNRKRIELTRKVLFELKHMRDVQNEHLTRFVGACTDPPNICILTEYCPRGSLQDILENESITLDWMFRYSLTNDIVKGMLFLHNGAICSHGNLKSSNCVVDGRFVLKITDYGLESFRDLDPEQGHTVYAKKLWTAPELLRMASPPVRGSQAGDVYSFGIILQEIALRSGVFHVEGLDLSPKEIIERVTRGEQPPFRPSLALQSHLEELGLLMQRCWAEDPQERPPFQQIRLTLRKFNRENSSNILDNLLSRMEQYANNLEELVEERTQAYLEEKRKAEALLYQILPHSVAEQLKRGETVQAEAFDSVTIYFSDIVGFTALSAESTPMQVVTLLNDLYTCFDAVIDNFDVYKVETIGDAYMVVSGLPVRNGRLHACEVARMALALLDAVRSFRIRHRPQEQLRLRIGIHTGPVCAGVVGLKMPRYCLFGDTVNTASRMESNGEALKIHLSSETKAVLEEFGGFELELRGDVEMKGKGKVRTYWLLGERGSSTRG
#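 Compound pre-incubated 30 min at room temperature on GloSensor-loaded HEK293 cells stably carrying hNpr1 and the pGS-40F cGMP biosensor. Stimulation uses hNppA at 0.1 nM final; luminescence is taken at baseline and 20 min post-agonist.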
# HEK cytotox – Cytotoxic Profiling in HEK 293 Cell Line of Diverse Libraries Using Quantitative High-Throughput Screening. 6.6% of 94,000 active. AID 1345083, 2018. Potency, µM (series often up to 115 µM), for the others: at the top dose activity change, negative = cytotoxicity, actives largely listed as inhibitors. HEK 293 viability, ATP luminescence (CellTiter-Glo), 48-72 h; also: nearly all actives have a fitted effect of over 60% in size
#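 ATP-coupled CellTiter-Glo luminescence served as viability read-out, recorded 10 min after reagent addition at room temperature. HEK 293 cells, 250 cells/well, had been incubated with pintool-transferred compound for 48 or 72 hr at 37 degree Celsius.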
# FLuc inh – Firefly luciferase inhibition profiling of diverse chemical library using quantitative high-throughput screening. purified P. pyralis luciferase, luminescence, biochemical. 2.5% of 76,000 active. Luciferin 4-monooxygenase (Photinus pyralis), P08659. Potency, µM (highest dose often 115 µM), actives largely listed as inhibitors. AID 1347043, 2019; also: nearly all actives have a fitted effect of over 65% in size
#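 FLuc 10nM, D-luciferin 10uM, ATP 10uM, Mg acetate 10mM, Tris acetate pH 7.5, Tween/BSA; cpd qHTS; enzyme added last; CCD luminescence.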
# An asterisk follows results filed as active; i = inactive; u = inconclusive; x = no result given; [ ] = remark or other dose. Sampled rows, rich in hits. Any-hit rate of the full collection: about 11%. Unless noted, calls follow the shape of the dose curve; as a rule, active = well fitted curve in the direction sought with a large enough effect; inconclusive = small, poorly fitted or top-dose-only effect, or another doubt; inactive = no such curve, though single readings can be large; an effect the other way counts as inactive or inconclusive. % is scaled to controls: 0 for no effect and ±100 for the full control effect; potency is read from the fitted curve at half-maximal effect.
SMILES,3T3 cytotox,NPR1 antag,HEK cytotox,FLuc inh
CCn1cc(-c2ccc(C)cc2)cc1C(=O)NC(C)c1ccccn1 (centres undefined),u,-6.7%,39.8µM*,i
CN1CCC2(C1)CN(Cc1ccccc1)c1ccc(C(=O)NC3CC3)cc12 (centres undefined),-25.8%[138 µM],9.9%[70.6 µM],u,i
Cc1nc(CN2CC3(CCN(C)C3)c3cc(C(=O)NCc4ccccc4)ccc32)cs1 (centres undefined),u,-7.3%[70.6 µM],112µM*,i
Cc1cccc(OCC(=O)N2CCC(n3cc(-c4nc(-c5ccccc5)no4)nn3)C2)c1 (centres undefined),12.6µM*,-1.8%,10µM*,u
Cc1cc(Cl)ccc1S(=O)(=O)N1CCCC(Cn2c(C)nc3cccnc32)C1 (centres undefined),11.2µM*,u,20µM*,i
COC(=O)c1ccc2nc(C[C@@H]3C[C@@H](C(C)C)[C@H](CN)C=C3C)[nH]c2c1,63.1µM*,-10.2%[70.6 µM],u,i
COc1ccc(CN2Cc3cc(NC(=O)c4ccc([N+](=O)[O-])cc4)ccc3OC(C)C2=O)c(OC)c1 (centres undefined),-35.4%,-1.2%,-4.0%,i
COc1ccc(-n2nc3n(c2=O)CCN(C(=O)c2ccc(C(F)(F)F)cc2)C3)cc1,31.6µM*,x,-2.1%,x
CC1(c2ccccc2)N(Cc2ccccc2)C(=O)OC12CCN(c1cccnc1)CC2 (centres undefined),89.1µM*,-1.5%[70.6 µM],70.8µM*,i
Cc1ccccc1C(=O)NC1CCN(c2cc(-c3ccc(Cl)cc3)[nH]n2)C1 (centres undefined),39.8µM*,-13.8%,u,i
C[S+](=O)([O-])N1CCC(Cn2ccc3c(N4CCOCC4)nc(-c4cccnc4)cc32)CC1,7.08µM*,-7.1%,-18.1%,i
COc1ccccc1-c1ccc(CN2CCCCC2C(=O)NCc2ccccc2Cl)cc1 (centres undefined),28.2µM*,x,u,x
Cc1cccc(N2CCN(C(=O)c3ccc4c(c3)N(C(=O)c3ccccc3)CC4)CC2)c1C,31.6µM*,-23.1%,28.2µM*,i
COc1cccc(CN2CCOC3(CCN(Cc4ccc5[nH]ccc5c4)CC3)C2=O)c1,u,-1.7%[70.6 µM],u,i
O=C(CNC(=O)c1ccc(-c2cnc3ccccc3c2)cc1)NCC1CCCCC1,u,x,39.8µM*,x
O=C(COc1ccccc1)N1CCC(n2cc(-c3nc(-c4ccccc4)no3)nn2)CC1,12.6µM*,0.0%,u,i
COc1ccc(-c2ccc3nc(-c4ccc(F)c(F)c4)oc3c2)c(OC)c1OC,u,-16.3%,89.1µM*,i
CCCn1cc2c3c(cccc31)CN(C(=O)c1cccc(C#N)c1)CC2,u,-9.2%,u,i
CNC(=O)c1cc(C)nc2onc(C3CCN([S+](=O)([O-])c4c(C)noc4C)CC3)c12,-13.0%,x,i,x
COCCCn1c(C)cnc1C1CCN(C(=O)c2ccc(C)nc2)C1 (centres undefined),-10.2%,x,-3.6%,x
O=C(Nc1ccccc1)N1CCN(C(=O)c2nc3cccnc3n(CCc3ccccc3)c2=O)CC1,u,x,-21.6%,x
O=C(NC1CCCCCC1)c1ccc2oc(-c3ccncc3Cl)nc2c1,0.1%[138 µM],x,-27.2%[172 µM],x
CC1Oc2ccc(NC(=O)c3ccccc3F)cc2CN(CCOc2ccccc2)C1=O (centres undefined),u,-19.2%,u,i
COc1cccc([S+](=O)([O-])N2CCC3(CC2)CC(=O)Nc2ccccc2O3)c1,-15.9%,-2.8%,50.1µM*,i
Cn1ncc2c(C(=O)NCc3ccc(F)cc3)cc(-c3ccccc3F)nc21,u,x,-11.9%,x
SMILES,3T3 cytotox,NPR1 antag,HEK cytotox,FLuc inh
CCOC(=O)C1(Cc2cccc(OC)c2)CCCN(C(=O)CCN2CCCCO2)C1 (centres undefined),0.2%,4.9%,-2.7%,i
CN(C)c1cc(=O)c2ccnc(-c3ccc(N4CCOCC4)cc3)c2o1,u,-1.5%[70.6 µM],i,44.7µM*
OC1CC(c2cc(NCCSC3CCCCC3)ncn2)C1 (centres undefined),u,12.6µM*,u,u
N#Cc1ccc(C(=O)Nc2ccc(-c3nnc4n3CCCC4)cc2)cc1,i,-3.3%,10.6%,i
COc1ccc(CN2Cc3[nH]nc(-c4cccc(O)c4)c3CC2=O)cc1,10µM*,-12.2%[70.6 µM],u,i
COc1ccc([C@H]2C[C@@H](O)[C@@H](O)[C@@H]2NC(=O)c2cc3ccccc3s2)cc1,u,u,79.4µM*,i
C[C@@H]1C(=O)O[C@H]2[C@H]1CC[C@@]1(C)Cc3sc(NS(=O)(=O)c4ccc5c(c4)CN(C(=O)C(F)(F)F)CC5)nc3[C@@H](C)[C@H]21,-22.6%,-1.6%,-17.0%,i
O=C1c2c(nc(COc3ccc(F)cc3F)n2Cc2ccccc2)NCCN1CCOc1ccccc1,u,u,44.7µM*,i
CSCCNC(=O)c1nc2sccn2c1Br,u,-8.2%[70.6 µM],-8.4%[172 µM],u
COc1cccc(C(=O)Nc2ccc3c(N4CCOCC4)ncnc3c2)c1,-59.4%,3.8%,-76.7%,u
Cc1ccc(CN2CCc3nc(C(=O)NCc4ccccc4)oc3CC2)o1,u,5.0%[70.6 µM],-15.8%[172 µM],i
Cc1ccc(C2NC(=O)N(CC(=O)Nc3ccc(Br)c(C)c3)C3=C2C(=O)OC3)cc1 (centres undefined),35.5µM*,u,u,i
COc1ccc(S(=O)(=O)Nc2ccc(C)n(CC(=O)NCc3ccc(C)o3)c2=O)cc1,i,-3.8%,-7.4%,i
N#Cc1ccc(C(=O)N[C@H]2[C@H](O)[C@H](O)C[C@@H]2c2ccc(C(F)(F)F)nc2)cc1,-23.2%[174 µM],6.8%[70.6 µM],i,i
COc1ccc(S(=O)(=O)NC[C@@H]2C=C(C)[C@H](CC(=O)N3CCN(C)CC3)C[C@H]2C(C)C)cc1,u,2.2%,u,i
Cn1ncc2c(C(=O)NCc3cccs3)cc(-c3ccc(C(F)(F)F)cc3)nc21,u,x,35.5µM*,x
COc1ccc(NC(=O)c2ccc(CN3C(=O)NC4(CCOCC4)C3=O)cc2)cc1,-9.1%,-24.3%,-23.8%,28.2µM*
COc1ccc(Cl)cc1C(=O)N1CCC(Cc2nc(-c3cnccn3)no2)CC1,u,-1.9%,-14.4%,i
CCOc1ccccc1CN1CCC2(CCN(C(=O)C3CC3)CC2)Oc2ccccc21,25.1µM*,15.6%,44.7µM*,i
CC(c1nccs1)N(C)C(=O)c1csc2nc(-c3ccccc3Cl)cn12 (centres undefined),50.1µM*,-24.7%,22.4µM*,u
CC(=O)c1ccc(NC(=O)O[C@@H]2CO[C@H]3[C@@H]2OC[C@@H]3NC(=O)Nc2ccc(Oc3ccccc3)cc2)cc1,u,u,31.6µM*,i
O=C(N[C@@H]1C[C@@H]2CO[C@H](c3ccccc3)C[C@@H]2C1)c1ccc2c(c1)OCCCO2,-29.6%,x,u,x
OCCC1CCN(c2ccc(-c3nc(CCCc4ccccc4)no3)cn2)CC1,0.8%,-17.3%,-18.9%,i
O=c1cc(N2CCOCC2)oc2c(N3CCOCC3)nccc12,39.8µM*,6.3%[70.6 µM],u,i
